PubChem BioAssay
The source made the active and inactive calls.

Columns and labels:
[1] = binders of probe aFSTL3 on microarray, primary screen, stem cell growth factor project, biochemical, small-molecule microarray, fluorescence 635/667 (AID 1064); details: higher = more signal;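 note: measures binding of the biotinylated anti-FSTL3 antibody to printed compounds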
[2] = binders from COS7 lysate, DM2A8 probe, primary screen, torsin A project, cell lysate, small-molecule microarray, fluorescence 635/667 (AID 1065); details: higher = more signal, COS7 lysate expressing mutant human TOR1A
[3] = binders of probe aFGF2 on microarray, primary screen, stem cell growth factor project, biochemical, small-molecule microarray, fluorescence 635/667 (AID 1067); details: higher = more signal;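 note: measures binding of biotinylated aFGF2 protein to printed compounds on slides; z-score merges feature fluorescence and signal-to-noise across triplicate slides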
[4] = binders of probe aFGF10 on microarray, primary screen, stem cell growth factor project, biochemical, small-molecule microarray, fluorescence 635/667 (AID 1071); details: higher = more signal;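 note: score merges 667 nm spot intensity and signal to noise from triplicate slides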
[5] = target: Neurogenic locus notch homolog protein 2 (Homo sapiens) (UniProt Q04721); assay: Notch2 binders on small-molecule microarrays, primary screen, biochemical, small-molecule microarray, 635 nm fluorescence, stem cell growth factors (AID 1073); details: Notch2 binding, higher = more signal
[6] = target: Pro-neuregulin-1, membrane-bound isoform (Homo sapiens) (UniProt Q02297); assay: NRG1 binders on small-molecule microarrays, primary screen, psychiatric disease protein project, biochemical, small-molecule microarray, fluorescence 635/667 (AID 1075); details: NRG1 binding, 635 nm fluorescence, higher = more signal;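 note: score combines 667 nm spot fluorescence with signal to noise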
Chain of Pro-neuregulin-1, membrane-bound isoform (Homo sapiens) (Q02297 whole entry, looked up, the tested form may be a part, canonical isoform): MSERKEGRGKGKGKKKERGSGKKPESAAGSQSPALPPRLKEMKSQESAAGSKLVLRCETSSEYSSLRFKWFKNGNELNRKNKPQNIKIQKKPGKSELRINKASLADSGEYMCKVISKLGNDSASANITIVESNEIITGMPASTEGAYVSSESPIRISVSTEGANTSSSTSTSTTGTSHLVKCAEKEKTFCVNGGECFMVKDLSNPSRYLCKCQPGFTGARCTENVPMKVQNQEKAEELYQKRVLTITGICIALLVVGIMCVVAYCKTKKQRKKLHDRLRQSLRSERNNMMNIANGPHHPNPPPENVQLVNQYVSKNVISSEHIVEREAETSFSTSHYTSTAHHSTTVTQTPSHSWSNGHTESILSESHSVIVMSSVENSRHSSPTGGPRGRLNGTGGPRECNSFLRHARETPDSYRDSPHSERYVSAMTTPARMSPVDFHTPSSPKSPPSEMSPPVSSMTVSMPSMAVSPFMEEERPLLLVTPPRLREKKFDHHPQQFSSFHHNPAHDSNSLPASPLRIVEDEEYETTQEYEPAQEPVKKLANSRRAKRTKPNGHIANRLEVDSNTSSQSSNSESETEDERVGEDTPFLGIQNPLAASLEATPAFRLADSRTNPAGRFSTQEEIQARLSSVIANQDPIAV

[7] = test system: Neuregulin-1 EGF-like domain; assay: binders of neuregulin-1 EGF-like domain, primary screen, biochemical, small-molecule microarray, 635 nm fluorescence (AID 1081); details: small-molecule microarray binding, higher = more signal;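 note: binding of the protein to compounds printed on small-molecule microarray slides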
[8] = FRG1 promoter luciferase signal modulators, primary screen, FRG1 inhibition for FSHD, cell-based, C2C12 myotubes, firefly/Renilla luciferase, luminescence (AID 1084); details: higher = more signal, called active from +8 up or from −8 down
[9] = binders of probe aFST on microarray, primary screen, stem cell growth factor project, biochemical, small-molecule microarray, fluorescence 635/667 (AID 1086); details: higher = more signal;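 note: score merges 667 nm fluorescence with signal-to-noise of each printed compound spot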
[10] = binders of probe aHhip on microarray, primary screen, stem cell growth factor project, biochemical, small-molecule microarray, fluorescence 635/667 (AID 1087); details: higher = more signal;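 note: score merges spot fluorescence at 667nm with spot signal to noise ratio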
[11] = test system: PRMT1 (protein arginine N-methyltransferase 1); assay: PRMT1 binders on small-molecule microarrays, primary screen, biochemical, small-molecule microarray, 635 nm fluorescence (AID 1088); details: small-molecule microarray binding, higher = more signal;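 note: binding of Prmt1 protein to compounds spotted on small-molecule microarray slides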
[12] = yeast growth modulation, basal conditions, primary screen, YJM789 clinical isolate, OD600, 24 h (AID 1089);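 note: growth of clinical yeast isolate S. cerevisiae YJM 789 seeded 1000 cells per well; test concentration not given here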; details: S. cerevisiae YJM789 growth, higher = more signal, called active from +8 up or from −8 down
[13] = fission yeast growth modulation, primary screen, strain 972, OD600, 24 h, no modulator (AID 1090);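 note: basal condition with compound alone and no growth modifier present; test concentration not given here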; details: S. pombe 972 growth, higher = more signal, called active from +8 up or from −8 down
[14] = S. cerevisiae growth modulation with rapamycin, primary screen, strain BY4716, OD600, 96 h (AID 1091); details: higher = more signal, called active from +8 up or from −8 down; note: test concentration not given here
[15] = target: Torsin-1A-interacting protein 2 (Homo sapiens) (UniProt Q8NFQ8); assay: LULL1 binders on small-molecule microarray, primary screen, cell lysate, human LULL1 lysate, 635/667 nm fluorescence (AID 1092); details: hLULL1 lysate binding, 635 nm fluorescence, higher = more signal;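 note: probe is lysate of COS7 cells overexpressing human LULL1; score merges per-feature 667 nm fluorescence with signal-to-noise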
Chain of Torsin-1A-interacting protein 2 (Homo sapiens) (Q8NFQ8 whole entry, looked up): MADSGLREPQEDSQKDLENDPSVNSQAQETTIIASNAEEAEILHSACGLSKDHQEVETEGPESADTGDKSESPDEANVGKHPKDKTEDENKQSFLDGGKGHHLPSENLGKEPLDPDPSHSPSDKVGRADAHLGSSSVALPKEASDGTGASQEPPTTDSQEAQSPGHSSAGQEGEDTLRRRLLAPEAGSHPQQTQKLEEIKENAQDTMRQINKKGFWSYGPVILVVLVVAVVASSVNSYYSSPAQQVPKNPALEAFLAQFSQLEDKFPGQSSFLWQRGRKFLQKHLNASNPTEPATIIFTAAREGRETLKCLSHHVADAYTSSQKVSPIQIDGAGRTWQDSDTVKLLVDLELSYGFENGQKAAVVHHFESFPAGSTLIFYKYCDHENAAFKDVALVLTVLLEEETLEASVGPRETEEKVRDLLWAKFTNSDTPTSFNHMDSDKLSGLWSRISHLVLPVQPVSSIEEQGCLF

[16] = E. coli growth modulation, two-sided OD650, primary screen, E. coli filamentation project, strain DRC41, 24 h (AID 1093); details: OD650, 24 h, higher = more signal, called active from +8 up or from −8 down;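 note: MC1000 strain lacking acrAB efflux and sulA so SOS filamentation is blocked; test concentration not given here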
[17] = small-molecule microarray binders of probe aLefty2, primary screen, biochemical, biotinylated probe, 635/667 nm fluorescence (AID 1094); details: higher = more signal;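 note: score merges spot fluorescence near 667 nm with spot signal-to-noise ratio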
[18] = test system: Noggin (protein binding on small-molecule microarray); assay: Noggin binders on small-molecule microarray, primary screen, biochemical, 635/667 nm fluorescence (AID 1095); details: 635 nm fluorescence, higher = more signal;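 note: score merges 667 nm feature fluorescence with signal to noise over triplicate slides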
[19] = target: Neurogenic locus notch homolog protein 3 (Homo sapiens) (UniProt Q9UM47); assay: NOTCH3 binders on small-molecule microarray, primary screen, biochemical, 635/667 nm fluorescence (AID 1096); details: NOTCH3 binding, 635 nm fluorescence, higher = more signal
Chain of Neurogenic locus notch homolog protein 3 (Homo sapiens) (Q9UM47 whole entry, looked up): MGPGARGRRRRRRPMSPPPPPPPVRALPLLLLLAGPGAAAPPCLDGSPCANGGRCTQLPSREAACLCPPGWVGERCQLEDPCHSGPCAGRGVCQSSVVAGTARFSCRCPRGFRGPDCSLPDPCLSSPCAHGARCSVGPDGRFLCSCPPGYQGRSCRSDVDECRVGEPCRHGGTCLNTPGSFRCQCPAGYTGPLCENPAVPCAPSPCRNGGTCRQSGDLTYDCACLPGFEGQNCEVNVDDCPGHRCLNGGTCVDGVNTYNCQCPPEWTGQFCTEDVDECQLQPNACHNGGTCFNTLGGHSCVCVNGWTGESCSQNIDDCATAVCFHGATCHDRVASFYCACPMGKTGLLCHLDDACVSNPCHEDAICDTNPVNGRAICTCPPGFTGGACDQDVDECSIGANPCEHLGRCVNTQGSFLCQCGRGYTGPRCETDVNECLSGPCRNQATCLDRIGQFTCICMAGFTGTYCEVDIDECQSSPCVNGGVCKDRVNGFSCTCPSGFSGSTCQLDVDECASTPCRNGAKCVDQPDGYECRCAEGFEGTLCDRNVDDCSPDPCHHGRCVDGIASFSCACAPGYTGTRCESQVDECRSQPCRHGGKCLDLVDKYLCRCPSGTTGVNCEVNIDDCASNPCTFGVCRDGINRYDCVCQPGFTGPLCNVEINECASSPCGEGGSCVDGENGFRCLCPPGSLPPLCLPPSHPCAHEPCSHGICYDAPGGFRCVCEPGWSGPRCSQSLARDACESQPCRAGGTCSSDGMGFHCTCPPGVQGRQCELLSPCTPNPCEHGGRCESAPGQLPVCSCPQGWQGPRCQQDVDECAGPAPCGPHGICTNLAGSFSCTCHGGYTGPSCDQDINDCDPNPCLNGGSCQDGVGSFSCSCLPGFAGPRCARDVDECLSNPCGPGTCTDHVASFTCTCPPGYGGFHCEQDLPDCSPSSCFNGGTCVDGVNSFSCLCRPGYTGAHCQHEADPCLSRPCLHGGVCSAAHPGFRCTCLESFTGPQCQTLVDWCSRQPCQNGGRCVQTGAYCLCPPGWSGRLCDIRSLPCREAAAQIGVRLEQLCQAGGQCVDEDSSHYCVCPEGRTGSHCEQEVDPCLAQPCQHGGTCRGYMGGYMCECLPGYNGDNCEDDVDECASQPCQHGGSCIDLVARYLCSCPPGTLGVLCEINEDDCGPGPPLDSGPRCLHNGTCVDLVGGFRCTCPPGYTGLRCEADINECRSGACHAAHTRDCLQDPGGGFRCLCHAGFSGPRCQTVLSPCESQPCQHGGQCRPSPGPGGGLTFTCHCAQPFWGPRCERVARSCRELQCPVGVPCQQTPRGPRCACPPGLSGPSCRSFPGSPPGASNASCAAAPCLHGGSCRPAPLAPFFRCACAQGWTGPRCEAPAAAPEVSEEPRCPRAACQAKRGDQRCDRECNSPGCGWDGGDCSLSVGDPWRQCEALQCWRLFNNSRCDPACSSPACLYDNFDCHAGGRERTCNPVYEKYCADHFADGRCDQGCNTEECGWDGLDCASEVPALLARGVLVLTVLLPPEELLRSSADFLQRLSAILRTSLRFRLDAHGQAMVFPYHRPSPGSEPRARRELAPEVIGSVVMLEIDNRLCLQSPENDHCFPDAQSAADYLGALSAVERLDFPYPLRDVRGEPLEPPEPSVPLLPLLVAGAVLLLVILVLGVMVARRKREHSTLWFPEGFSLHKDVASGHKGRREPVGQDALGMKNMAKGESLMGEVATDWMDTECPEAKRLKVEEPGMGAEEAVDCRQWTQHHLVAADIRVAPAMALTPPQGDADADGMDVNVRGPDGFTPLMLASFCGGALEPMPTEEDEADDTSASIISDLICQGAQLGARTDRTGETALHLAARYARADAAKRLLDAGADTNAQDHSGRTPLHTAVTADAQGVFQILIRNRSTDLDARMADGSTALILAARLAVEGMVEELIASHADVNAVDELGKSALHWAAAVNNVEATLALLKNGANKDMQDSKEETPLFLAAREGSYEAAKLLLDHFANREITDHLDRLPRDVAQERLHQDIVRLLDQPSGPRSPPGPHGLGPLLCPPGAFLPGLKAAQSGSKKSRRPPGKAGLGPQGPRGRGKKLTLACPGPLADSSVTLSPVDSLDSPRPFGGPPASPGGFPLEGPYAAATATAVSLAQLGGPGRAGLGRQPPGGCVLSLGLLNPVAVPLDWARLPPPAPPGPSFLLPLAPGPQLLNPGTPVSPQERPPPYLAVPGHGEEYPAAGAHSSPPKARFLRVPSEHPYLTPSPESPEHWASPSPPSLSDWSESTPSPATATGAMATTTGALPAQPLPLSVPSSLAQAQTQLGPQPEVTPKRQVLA

[20] = small-molecule microarray binders of probe aEGFR, primary screen, biochemical, biotinylated probe, 635/667 nm fluorescence (AID 1097); details: higher = more signal;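 note: probe is a biotinylated anti-EGFR antibody binding compounds printed on slides; score combines fluorescence near 667 nm and signal to noise of each spot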

SMILES	composite z-score [1]	composite z-score [2]	composite z-score [3]	composite z-score [4]	composite z-score [5]	composite z-score [6]	composite z-score [7]	z-score [8]	composite z-score [9]	composite z-score [10]	composite z-score [11]	z-score [12]	z-score [13]	z-score [14]	composite z-score [15]	z-score [16]	composite z-score [17]	composite z-score [18]	composite z-score [19]	composite z-score [20]
Cc1ccc(S[C@]2(C(=O)NC(C)C)CC(=O)N(C3CCCCC3)[C@@H]2c2ccc(CO)cc2I)cc1	-0.183	2.15	-0.0257	0.308	0.777	0.897	1.33	-4.76 (inactive)	0.276	-0.399	1.54	-1.15 (inactive)	0.145 (inactive)	2.68 (inactive)	2.84	-0.317 (inactive)	-0.0977	0.7	0.884	0.0203
COC(=O)[C@@]1(Cc2ccccc2)[C@H]2c3cc(C(=O)N(C)C)n(Cc4ccc(C(F)(F)F)nc4)c3C[C@H]2CN1C(=O)c1ccccc1	0.261	0.0724	0.233	0.699	1.67	1.9	1.48	0.0597 (inactive)	1.74	-0.126	0.644	1.06 (inactive)	1.28 (inactive)	1.67 (inactive)	3.69	-0.755 (inactive)	0.348	-0.498	1.03	0.228
C=CCC(OC(C)=O)[C@@H]1[C@@H](N(Cc2cccc3ccccc23)C(=O)c2ccc(-c3ccccc3)cc2)c2cc(OCCCO)ccc2N1C(=O)Cc1ccc2ccccc2c1 (stereo not given in full)	-0.141	0.14	-0.0171	-0.272	0.07	0.022	-0.374	-0.94 (inactive)	0.481	-0.134	0.157	-0.616 (inactive)	0.072 (inactive)	-0.26 (inactive)	0.893	-0.741 (inactive)	-0.145	-0.109	0.397	-0.112
COc1ccc(C(=O)Nc2cccc(CN3C(=O)[C@@]4(O[C@@H](CC(=O)N5CCC[C@H]5CO)[C@H]([Si](C)(C)c5ccc(OC)cc5)[C@H]4C)c4ccccc43)c2)cc1	-0.226	0.484	-0.0625	0.0314	0.518	1.39	1.13	-3.85 (inactive)	-0.0084	-0.261	1.55	-0.624 (inactive)	0.706 (inactive)	-1.2 (inactive)	0.983	-0.126 (inactive)	-0.102	0.766	0.957	-0.118
Cc1ccc(S[C@]2(C(=O)NCCCN(C)C)CC(=O)N(Cc3ccccc3C(F)(F)F)[C@@H]2c2ccc(CO)cc2I)cc1	-0.73	-0.0283	-0.21	-0.211	-0.733	1.51	1.13	0.241 (inactive)	0.216	-0.54	0.349	-1.34 (inactive)	-3.27 (inactive)	0.0267 (inactive)	3.18	-0.328 (inactive)	-0.323	-0.496	-0.174	-0.378
CC(C)(C)N1CC=CC23O[C@@H]4C=CCCOC(=O)C4[C@H]2C(=O)N(CCCCCCO)[C@@H]3C1=O (stereo not given in full)	-0.0477	-1.39	-0.0628	0.0493	-0.615	1.36	1.56	0.908 (inactive)	-0.0273	-0.236	0.647	-0.0623 (inactive)	-0.563 (inactive)	0.352 (inactive)	3.16	-0.2 (inactive)	-0.171	-0.679	0.123	-0.238
C[C@@H]1ON(c2ccc(I)cc2)[C@H](c2cccc(NC(=O)OCC3c4ccccc4-c4ccccc43)c2)[C@H]1C(=O)N1C(=O)OC[C@H]1Cc1ccccc1	-0.162	0.382	-0.132	0.15	0.524	0.608	0.0222	0.108 (inactive)	0.0393	0.132	0.908	0.882 (inactive)	0.534 (inactive)	1.33 (inactive)	0.77	1.28 (inactive)	0.437	0.493	0.893	0.0773
O=C(NC1CC1)[C@@H]1c2ccccc2C(=O)N(Cc2ccc(OC(F)(F)F)cc2)[C@H]1c1ccc(CO)cc1	0.0273	0.314	-0.0418	-0.0789	0.354	1.38	0.793	-0.859 (inactive)	0.0427	-0.0994	0.696	-0.112 (inactive)	-0.636 (inactive)	-1.51 (inactive)	1.76	0.577 (inactive)	-0.0943	0.818	0.377	-0.0679
CC(C)[Si](C#CCCc1ccccc1)(O[C@H](c1ccccc1)c1cn(Cc2ccccc2)nn1)C(C)C	-0.454	-0.137	-0.116	0.529	0.186	0.215	1.12	0.0497 (inactive)	0.584	0.0401	1.25	-1.17 (inactive)	-12.3 (active)	-0.778 (inactive)	0.958	0.791 (inactive)	-0.0095	0.797	1.13	0.0276
COc1ccc([Si](C)(C)[C@@H]2[C@@H](CC(=O)N3Cc4ccccc4C[C@H]3CO)O[C@]3(C(=O)N(Cc4cccc(N5CCOC5=O)c4)c4ccccc43)[C@H]2C)cc1	-0.38	0.671	-0.0264	0.147	0.331	0.309	0.876	-1.64 (inactive)	0.0495	-0.0618	1.56	-1.45 (inactive)	0.837 (inactive)	1.77 (inactive)	1.15	0.742 (inactive)	-0.121	1.42	1.12	-0.0972
C=CCOC(=O)[C@H]1[C@@H]2C(=O)O[C@@H](c3ccccc3)[C@@H](c3ccccc3)N2[C@@H](c2ccc(OCCOC(=O)[C@@H]3C[C@@H]4C(=O)N[C@@H](CCCCNC(C)=O)C(=O)N4[C@@H]3c3cccc(OCCO)c3)cc2)[C@]12C(=O)Nc1ccccc12	0.125	1.67	-0.024	0.489	0.717	1.19	1.3	1.26 (inactive)	0.324	-0.0994	1.54	0.591 (inactive)	0.633 (inactive)	2.18 (inactive)	2.36	-0.471 (inactive)	0.0636	1.34	1.06	-0.0103
C=CCC(OC(C)=O)[C@@H]1[C@@H](N(Cc2ccc(-c3cccc(C(F)(F)F)c3)o2)C(=O)Cc2ccc(F)cc2)c2cc(OCCCO)ccc2N1C(=O)Cc1ccc2ccccc2c1 (stereo not given in full)	0.136	-0.648	-0.129	0.53	-0.349	-0.257	-0.285	0.116 (inactive)	-0.106	-0.212	-0.783	-0.554 (inactive)	0.181 (inactive)	-0.669 (inactive)	-0.199	-1.01 (inactive)	-0.118	-0.244	-0.855	-0.125
O=C1C[C@@](C(=O)O)(c2ccc([N+](=O)[O-])cc2)[C@@H](c2ccc(CO)cc2)N1C1CCCCC1	-0.0207	0.748	0.137	0.687	1.46	1.63	1.21	-0.118 (inactive)	0.905	-0.0645	1.54	1.24 (inactive)	-1.36 (inactive)	1.05 (inactive)	3.12	0.397 (inactive)	0.0909	0.333	1.15	-0.0409
COc1ccc(NN2C(C(O)c3ccc(I)cc3)C=CC3C(=O)N(C4CCCCC4)C(=O)C32)cc1 (stereo not given)	0.0109	0.813	-0.0024	0.896	1.39	1.02	1.04	-0.21 (inactive)	1.61	0.245	1.55	0.147 (inactive)	1.26 (inactive)	0.801 (inactive)	3.04	-0.0155 (inactive)	0.109	0.715	1.03	0.257
COC(=O)[C@@]1(Cc2ccc(OC)cc2)[C@H]2c3cc(C(=O)N4CCCC4)n(Cc4ccc(Cl)c(C(F)(F)F)c4)c3C[C@H]2CN1C(=O)c1ccccc1	0.608	0.673	0.243	0.437	1.64	2	0.605	-2.87 (inactive)	1.53	0.132	1	-1.21 (inactive)	1.37 (inactive)	0.509 (inactive)	3.59	-0.304 (inactive)	0.711	-0.109	1.03	0.0788
CC(C)C[C@@H]1NC(=O)[C@@H]2C[C@H](C(=O)NCCCCCCNC(=O)CS)[C@H](c3cccc(OCCO)c3)N2C1=O	-0.514	1.05	0.0379	0.968	1.34	1.21	1.39	0.509 (inactive)	0.756	-0.069	1.54	0.509 (inactive)	0.679 (inactive)	1.52 (inactive)	2.84	-0.616 (inactive)	-0.0124	1.66	1.02	0.0618
COc1ccc([Si](C)(C)[C@@H]2[C@@H](CC(=O)N(CCO)Cc3ccccc3)O[C@]3(C(=O)N(Cc4ccc(N5C(=O)c6cccc7cccc5c67)cc4)c4ccccc43)[C@H]2C)cc1	-0.0031	0.407	-0.0876	0.181	0.494	0.933	0.956	-1.76 (inactive)	-0.0542	-0.353	1.57	0.655 (inactive)	0.27 (inactive)	3.51 (inactive)	1.63	0.309 (inactive)	-0.0785	0.77	0.223	-0.116
COCCOC(=O)N1C(=O)[C@@]2(c3cc(C#CCCO)ccc31)[C@H](C(N)=O)[C@H]1C(=O)O[C@H](c3ccccc3)[C@H](c3ccccc3)N1[C@@H]2c1ccccc1OCCO	-0.352	0.755	-0.0579	0.658	1.11	1.43	1.19	-0.96 (inactive)	0.52	0.219	1.54	1.85 (inactive)	1.17 (inactive)	3.4 (inactive)	2.15	-0.497 (inactive)	0.319	0.989	1.15	0.105
C=C(COC)C(=O)CC[C@H](OC(=O)c1cccnc1)c1ccc(OCCO)cc1	-0.21	0.43	-0.133	1.2	0.144	0.865	1.29	-0.742 (inactive)	0.21	-0.0618	1.52	-0.191 (inactive)	-1.48 (inactive)	0.535 (inactive)	1.48	0.105 (inactive)	-0.155	1.22	0.78	-0.113
